Sm TGR inh: qHTS Assay for the Inhibitors of Schistosoma Mansoni Peroxiredoxins; purified TGR, DTNB reduction, TNB absorbance 405 nm; 360,000 tested, 3% active; AID 485364, 2010; Potency, µM (doses to about 114 µM), for inactives: at the top dose activity change, negative = inhibition, most hits filed as inhibitors; Schistosoma mansoni thioredoxin glutathione reductase (TGR), Q962Y6; also: % is scaled to controls: 0 for no effect and ±100 for the full control effect; nearly all actives have a fitted effect of over 60% in size
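TGR 20 nM + NADPH 100 uM (dispensed conc.), cpd preinc 15 min RT; start with NADPH (500 uM addition) then DTNB (15 mM addition). Kinetic TNB absorbance, 405 nm filter. Four-parameter Hill fit across titration.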
AmpC detergent: qHTS Inhibitors of AmpC Beta-Lactamase (assay with detergent); P00811; AmpC hydrolysis of nitrocefin, absorbance 480 nm, 0.01% Triton; Potency, µM (highest dose often 114 µM), for inactives: top-dose activity change, negative = inhibition, actives largely listed as inhibitors; 370,000 tested, 0.041% active;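 also: 0% = no-compound wells and -100% = no-enzyme wells; nearly all actives have a fitted effect of over 25% in size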
Target sequence (P00811 whole entry, looked up): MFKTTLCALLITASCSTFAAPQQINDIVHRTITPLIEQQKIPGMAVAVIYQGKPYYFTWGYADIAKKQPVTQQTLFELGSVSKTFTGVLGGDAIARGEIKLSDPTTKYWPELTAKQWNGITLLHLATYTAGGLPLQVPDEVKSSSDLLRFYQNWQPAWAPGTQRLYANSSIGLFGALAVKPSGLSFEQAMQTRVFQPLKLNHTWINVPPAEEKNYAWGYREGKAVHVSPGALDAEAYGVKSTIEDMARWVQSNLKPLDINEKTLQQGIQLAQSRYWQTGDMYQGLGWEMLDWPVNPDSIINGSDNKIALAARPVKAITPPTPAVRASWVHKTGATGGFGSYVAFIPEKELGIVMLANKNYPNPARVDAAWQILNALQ
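20 mM phosphate pH 7.0 + 0.01% (detergent screen) or 0.0001% Triton X-100; 5.3 nM AmpC reagent; cpd preinc 15 min RT; nitrocefin (800 uM stock) to start; A480 q20 s × 4 min; Activity was normalised to no-enzyme and no-compound control wells.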
Pf growth 48h: Primary qHTS for delayed death inhibitors of the malarial parasite plastid, 48 hour incubation. P. falciparum luciferase growth in erythrocytes, 48 h. Potency, µM (highest dose often 28.7 µM), inactives show top-dose activity change, negative = inhibition, usual class: inhibitors. 310,000 tested, 5.9% active. AID 504832, 2011; also: % is scaled to controls: 0 for no effect and ±100 for the full control effect
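Compounds are pin-transferred into medium, infected erythrocytes (2% hematocrit, 0.1% parasitemia final) are added, and plates sit one parasite generation at 37 C in 5% CO2. Detection reagent is then added and luminescence measured.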
AmpC inh no detg: qHTS Inhibitors of AmpC Beta-Lactamase (assay without detergent); P00811; AmpC nitrocefin hydrolysis, absorbance 480 nm, 0.0001% Triton; Potency, µM (titrated, usually from 57.1 µM), for the others: top-dose activity change, negative = inhibition, hits mostly inhibitors; 330,000 tested, 0.52% active; AID 485341, 2010;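 also: plate controls were no compound for no effect and no enzyme for full effect; nearly all actives have a fitted effect of over 20% in size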
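20 mM phosphate pH 7.0 + 0.01% (detergent screen) or 0.0001% Triton X-100; 5.3 nM AmpC reagent; cpd preinc 15 min RT; nitrocefin (800 uM stock) to start; A480 q20 s × 4 min; Activity was normalised to no-enzyme and no-compound control wells.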
SARS PLpro yeast: qHTS of Yeast-based Assay for SARS-CoV PLP | 330,000 tested, 0.19% active | Potency, µM (titrated, usually from 32.9 µM), without a hit: at the top dose activity, positive = growth rescue, usual class: activators | S. cerevisiae expressing SARS-CoV PLpro, growth rescue | AID 485353, 2010; calls by dose curve; also: 0% is about no effect; nearly all actives have a fitted effect of over 55% in size
Pf growth 96h: Primary qHTS for delayed death inhibitors of the malarial parasite plastid, 96 hour incubation; Potency, µM (titrated, usually from 28.7 µM), inactives show at the top dose activity change, negative = inhibition, usual class: inhibitors; AID 504834, 2011; P. falciparum luciferase reporter growth, 96 h; 320,000 tested, 6.9% active; also: % is scaled to controls: 0 for no effect and ±100 for the full control effect
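Compounds incubated with erythrocytes infected by luciferase-expressing P. falciparum (2% hematocrit, 0.05% parasitemia final) for 96 hours, 37 C in 5% CO2. Growth inhibition scored as decreased luciferase luminescence.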
Active calls of the source: *; ? = inconclusive; · = not tested or not shown; ! = not confirmed by another sample; [ ] = another dose, or the depositor's remark. Only some compounds are listed: those with a hit (about 12% of all), similar ones and a draw of the others. Unless noted, calls follow the shape of the dose curve; as a rule, active = well fitted curve in the direction sought with a large enough effect; inconclusive = small, poorly fitted or top-dose-only effect, or another doubt; inactive = no such curve, though single readings can be large; an effect the other way counts as inactive or inconclusive. Potency is read from the fitted curve at half-maximal effect.

SMILES | Sm TGR inh | AmpC detergent | Pf growth 48h | AmpC inh no detg | SARS PLpro yeast | Pf growth 96h
COc1ccc(C(=O)O)cc1S(=O)(=O)N1CCCc2ccccc21 | -33.9% | -0.6% | -0.9% | -13.1% | 0.8% | 0.1%
COc1ccccc1/C=C/CN1CCN(Cc2ccc(C)o2)C(CCO)C1 (stereo not given) | 44.7µM* | -4.0% | ? | 40.5% | 0.5% | ?
CC(=O)c1ccc(NC(=O)/C=C/c2ccc(C)o2)cc1 | 11.2µM* | 26.1% | · | · | · | ·
CCOC(=O)CC(c1ccc(N)cc1)n1c(C)ccc1C (stereo not given) | ? | 6.6% | ? | 39.3% | -1.9% | ?
O=C(c1ccc(Cl)cc1)C1C2C(=O)N(c3ccccc3)C(=O)C2C2CCCN21 (stereo not given) | ? | -6.0% | ? | -12.3% | -13.1% | 14.7µM*
C/C(=N\NC(=O)c1cc(-c2ccc(C)s2)nc2ccccc12)c1cccnc1 | 0.3% | ? | -6.5% | 59.3% | 4.7% | ?
CCN(CC)S(=O)(=O)c1ccc(N2CCOCC2)c(NC(=O)COc2ccccc2C)c1 | -2.3% | 6.2% | 1.85µM* | 52.0% | -0.7% | 2.94µM*
CCC(C(=O)NCc1ccco1)n1nc(C)c2c(C)n(-c3ccccc3)nc2c1=O (stereo not given) | 6.8% | -1.5% | -13.8% | -8.8% | -2.6% | 14.7µM*
COc1ccccc1C(=O)NCC1CCN(c2ccc(S(=O)(=O)N3CCOCC3)cc2)CC1 | 9.9% | -0.9% | · | 67.4% | 0.6% | 3.29µM*
COc1ccc(NC(=O)CCC(=O)N(Cc2ccc(OC)c(OC)c2)c2nccs2)c(OC)c1 | 4.2%[57.1 µM] | -4.4% | 7.3% | 118.6% | 0.7% | 2.94µM*
Cc1cccc(-n2ccnc2SCC(=O)Nc2nnc(C)s2)c1 | 0.9% | ? | · | -17.5% | 6.1% | ?
COc1cc(NS(=O)(=O)c2ccc(C)c(C)c2)c(OC)cc1Cl | -2.5% | 2.0% | -4.2% | -16.1% | -24.1% | 6.57µM*
CCN(CC)S(=O)(=O)c1cccc(NC(=O)c2cccc(S(=O)(=O)N3CCCC3)c2)c1 | -3.5% | 4.4% | 9.28µM* | -26.4% | -3.6% | 11.7µM*
O=C(COc1ccccc1F)Nc1ccc2nc(SCC(=O)N3CCc4ccccc43)sc2c1 | -1.4% | 7.4% | · | · | · | ·
COc1ccccc1CNC(=O)C1CCN(S(=O)(=O)c2c(C)noc2/C=C/c2c(C)cc(C)cc2C)CC1 | 1.9% | 20.4% | · | · | · | ·
Cc1sc(NC(=O)c2ccco2)c(C(c2cccnc2)N2CCC(C)CC2)c1C (stereo not given) | 17.8µM* | -0.8% | 1.85µM* | 19.4% | -26.6% | ·
CCC(C)(C)C1CCC(NC(=O)c2ccc(S(=O)(=O)N3CCOCC3)cc2)CC1 (stereo not given) | 3.0% | 6.3% | 10.4µM* | -6.6% | 0.2% | 14.7µM*
Cc1cc(C(=O)COC(=O)c2ccc([N+](=O)[O-])o2)c(C)n1CC1CCCO1 (stereo not given) | 35.5µM* | 1.8% | 47.2% | 6.8% | -17.1% | 2.1%
O=C(Nc1cc(Sc2nc3ccccc3s2)cc([N+](=O)[O-])c1)c1ccccc1 | 2.0% | -13.9% | ? | 12.6µM* | 12.7% | ?
CCN(CC)C(=O)C1CCN(C(=O)c2cnn(-c3ccccc3)c2-n2cccc2)CC1 | ? | 16.1% | · | · | · | ·
C/C(=N\NC(=O)C(O)c1ccccc1)c1ccc(Cl)cc1 (stereo not given) | 21.4% | 8.4% | -19.0% | -5.9% | 0.8% | 4.15µM*
CCn1c(=O)n(CC)c2cc(N3CCCCC3)c(NC(=O)Nc3cc(C)cc(C)c3)cc21 | -16.9% | -0.9% | · | · | · | ·
CN(C)CCCN1C(=O)C2CCc3[nH]c4ccccc4c3C2C1=O (stereo not given) | 0.0% | 0.8% | 16.6% | 3.7% | 1.0% | 2.94µM*
CC(=O)c1c(C)oc2ccc(N(C(=O)Oc3ccccc3)S(=O)(=O)c3ccc(Br)cc3)cc12 | -0.8% | -8.2% | · | · | · | ·
CCOc1cc(/C=C2\COc3ccccc3C2=O)cc(Br)c1OCC(=O)N(C)C | 11.2µM* | -2.5% | ? | 193.2% | -58.8% | 10.4µM*
SMILES | Sm TGR inh | AmpC detergent | Pf growth 48h | AmpC inh no detg | SARS PLpro yeast | Pf growth 96h
CCCSc1nc2sc3c(c2c(=O)n1-c1ccccc1)CCC(C)C3 (stereo not given) | 1.2% | 10.3% | · | · | · | ·
Cc1ccc(C(=O)NCCCNC(=O)c2ccccc2F)cn1 | 4.8% | -6.7% | 2.8% | -7.7% | -1.5% | 2.94µM*
COc1ccccc1N1C(=NC(=O)CCc2ccccc2)SC2CS(=O)(=O)CC21 (stereo not given) | 1.5% | 0.7% | 4.3% | 24.4% | -4.2% | -0.8%
N#C/C(=C/c1cn(Cc2ccc(F)cc2)c2ccccc12)C(=O)Nc1cccc(Cl)c1 | 0.9% | 12.6% | · | · | · | ·
O=C(c1ccc(Cn2cc(Br)cn2)o1)n1cccn1 | -25.4% | 2.0% | -8.2% | 0.501µM* | ? | -26.3%
COc1cccc(-n2nnnc2SCC(=O)Nc2ccc(C(C)=O)cc2)c1 | 8.4% | -4.3% | 5.8% | -2.8% | -2.6% | -100.6%
Cn1cccc1Cc1nnc(SCC(=O)Nc2ccc(Cl)cc2)n1-c1ccc(F)cc1 | -23.8% | ? | ? | 39.1% | 6.4% | -17.6%
CCOC(=O)N1CCC(Nc2c(NCCCOC)c(=O)c2=O)CC1 | -9.6% | 0.1% | -19.7% | 0.251µM* | 29.1% | 24.5%
CCC(=O)Nc1c2c(nn1-c1ccccc1)CSC2 | 50.1µM* | ? | 21.7% | -6.6% | -2.6% | 21.5%
CCc1ccc(NC(=O)CSc2nnc(Cc3cccn3C)n2-c2ccc(OC)cc2)cc1 | 12.7% | -10.7% | ? | 31.5% | 0.1% | 8.28µM*
CCOc1ccccc1/C=C/C(=O)NCC(=O)N1CCC(N(C)C2CCCCC2C)CC1 (stereo not given) | 6.31µM* | -2.0% | ? | 15.3% | 3.8% | 22.8%
O=C1CN(C(=O)c2ccco2)C(c2ccccc2)c2cc(Cl)ccc2N1 (stereo not given) | -22.1% | -13.9% | ? | -33.3% | -3.6% | ?
CCc1ccccc1OCC(=O)Nc1ccc(N2CCCC2)cc1C | 15.8µM* | -1.5% | 5.22µM* | 39.4% | 0.4% | 2.62µM*
c1coc(-c2ccnc3nc(-n4cccc4)nn23)c1 | -13.7% | ? | 10.4µM* | -36.0% | -0.5% | ?
CCOC(=O)N1CCC(NC(=O)Cn2nc(-c3ccccc3)ccc2=O)CC1 | 3.6% | -6.6% | -5.5% | 11.4% | -0.7% | 9.28µM*
